MBD2 inh: blocks human MBD2 binding to methylated DNA | Q9UBB5 | TR-FRET, MBD2 binding to methylated oligonucleotide | inhibition, % at 4.4 µM | 370,000 compounds, 0.31% hits | AID 686964; in the data active = inhibition above about 13%
Neddyl block: cullin neddylation inhibition; P61081+Q13564; TR-FRET cullin neddylation, biochemical; calls only at 25 µM; 360,000 compounds, 0.58% hits; AID 651699; in the data active = inhibition above about 36%
Target sequence (P61081 whole entry, looked up): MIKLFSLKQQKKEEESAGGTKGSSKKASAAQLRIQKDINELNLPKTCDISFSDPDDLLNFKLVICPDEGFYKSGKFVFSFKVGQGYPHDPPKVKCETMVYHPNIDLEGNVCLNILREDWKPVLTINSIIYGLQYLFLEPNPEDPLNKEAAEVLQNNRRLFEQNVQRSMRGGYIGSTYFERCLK
Target sequence (Q13564 whole entry, looked up): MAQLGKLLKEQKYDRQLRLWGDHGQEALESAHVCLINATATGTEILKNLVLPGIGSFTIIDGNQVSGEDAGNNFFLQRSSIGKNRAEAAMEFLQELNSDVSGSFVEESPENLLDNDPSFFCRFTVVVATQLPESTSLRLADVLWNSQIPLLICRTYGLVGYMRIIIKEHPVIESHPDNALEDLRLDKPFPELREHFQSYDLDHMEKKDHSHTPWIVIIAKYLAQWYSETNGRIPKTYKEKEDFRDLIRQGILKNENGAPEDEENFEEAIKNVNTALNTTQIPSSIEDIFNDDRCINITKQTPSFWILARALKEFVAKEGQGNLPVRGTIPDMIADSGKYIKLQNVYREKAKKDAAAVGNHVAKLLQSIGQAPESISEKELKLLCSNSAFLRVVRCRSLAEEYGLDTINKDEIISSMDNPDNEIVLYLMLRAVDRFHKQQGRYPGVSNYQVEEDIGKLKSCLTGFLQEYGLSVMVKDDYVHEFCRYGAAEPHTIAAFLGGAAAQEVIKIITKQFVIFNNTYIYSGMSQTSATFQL
UBC13 inh: inhibitors of human UBC13 polyubiquitin chain formation. TR-FRET. inhibition, % at 20 µM. P61088. 330,000 compounds, 0.47% hits. AID 485273; in the data active = inhibition above about 45%, passing the limit was not always enough; inconclusive = no clear call, values can overlap the other calls
UHRF1 MBD2 ctr: UHRF1 methyl-DNA binding inhibition; 370,000 compounds, 0.75% hits; AID 687016; UHRF1 binding to methylated oligo, TR-FRET; Q96T88; inhibition, % at 4.4 µM; in the data active = inhibition above about 21%;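 note: UHRF1 SRA domain binding a hemimethylated CpG hairpin DNA probe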
Casp3 UBC13 ctr: inhibits human caspase-3 in UBC13 counter-screen | shares compounds with UBC13 inh | Recombinant caspase-3, Caspase-Glo 3/7 luminescence, 60 min | inhibition, % at 20 µM | 1,400 compounds, 4% hits | AID 488856;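 active = mean inhibition across replicates above about 26%, limit read from the data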
UBC13 confirm: human UBC13 polyubiquitin inhibition, confirmed | shares compounds with UBC13 inh | UBC13 polyubiquitination, TR-FRET, biochemical | inhibition, % at 10 µM | 1,400 compounds, 68% hits | AID 488859; in the data active = inhibition above about 45%; inconclusive = no clear call, values can overlap the other calls
Each line names hits and unclear results; the compound was inactive in the other large screens (follow-up assays come after a bar, where shown). This is a sample that favours compounds with a hit; in the whole collection about 1.8% have one here.

O=c1ccc(-c2ccccc2)nn1Cc1ccc(Cl)cc1	none (no result: UBC13 inh)
O=C(COC(=O)CCCCCN=C1NS(=O)(=O)c2ccccc21)Nc1ccc(Cl)c(Cl)c1	UBC13 inh 49 | Casp3 UBC13 ctr inactive | UBC13 confirm inactive
O=C(NCCCN1CCN(c2ccccc2)CC1)C1CCCN(c2ncnc3c2nc2n3CCCCC2)C1 (centres undefined)	UBC13 inh 80.3 | Casp3 UBC13 ctr inactive | UBC13 confirm 100.6
O=C1c2cccc3cccc(c23)C(=O)N1CCN1CCN(CC(O)COc2ccccc2)CC1 (centres undefined)	UBC13 inh 53.8 | Casp3 UBC13 ctr inactive | UBC13 confirm inactive
CCN(CC)c1ccc(/C=C2\CCC(/C=N/NC(=O)c3ccc(=O)n(C)c3)=C2N2CCOCC2)cc1	UBC13 inh 53.4 | Casp3 UBC13 ctr inactive | UBC13 confirm inactive
C=CCN1C(=O)C(=O)N(CC(=O)c2ccc3c(c2)CCCC3)C1=O	none
COc1ccc(N2CCN(C(=O)CCS(=O)(=O)c3ccc(OC)cc3)CC2)cc1	none
O=C(NCCCN1CCCCC1)C1CCN(c2ncnc3c2nc2n3CCCCC2)CC1	UBC13 inh 72.8 | Casp3 UBC13 ctr inactive | UBC13 confirm 86.2
Cc1ccc(C(=O)NCC(=O)OC2CCCCC2=O)cc1C (centres undefined)	none
CCC1(C)NC(=O)N(CC(=O)N2CCC(Cc3ccccc3)CC2)C1=O (centres undefined)	UBC13 inh 64 | Casp3 UBC13 ctr inactive | UBC13 confirm inactive
Cc1ccc(N2NC(=O)/C(=C/c3ccc(-c4ccc(Cl)c(C(=O)O)c4)o3)C2=O)cc1	none
O=C(CN1c2cccc3cccc(c23)S1(=O)=O)N1CCN(c2ccc(F)cc2)CC1	none
O=C(c1ccc(S(=O)(=O)N2CCCC2)cc1)N1CCC(CN2C(=O)c3cccc4cccc(c34)C2=O)CC1	UBC13 inh 91 | Casp3 UBC13 ctr inactive | UBC13 confirm 95
COc1ccc(-c2oc3ncnc(N)c3c2-c2ccccc2)cc1	UBC13 inh 81 | Casp3 UBC13 ctr inactive | UBC13 confirm 81
COc1ccc(OC)c(NC(=O)C2CCN(c3cc(-c4ccccc4)nc4ncnn34)CC2)c1	none
Cc1ccc(NC(=O)CCC(=O)c2ccc(F)cc2)cc1Cl	none
Cc1cccc(NC(=O)CSc2cccc3cccnc23)c1	none
CCN(CC)CCOC(=O)c1ccc(NC(=O)c2cn(-c3ccccc3)nc2-c2cccs2)cc1	UBC13 inh 96 | Casp3 UBC13 ctr inactive | UBC13 confirm 111
O=C(CNC(=O)C(c1ccccc1)c1ccccc1)N/N=C/c1cccnc1	none
Cc1ccc(-c2csc3nc4c5ccccc5c(NCCCN(C)C)nn4c(=O)c23)cc1	UBC13 inh 96.8 (not shown: Neddyl block) | Casp3 UBC13 ctr inactive | UBC13 confirm 100.5
O=C(CCCn1c(=O)c2ccccc2n(Cc2cccc(F)c2)c1=O)NC1CCN(Cc2ccccc2)CC1	UBC13 inh 100 (no result: Neddyl block) | Casp3 UBC13 ctr inactive | UBC13 confirm 112
CC/C(=C(\c1ccccc1)c1ccc(OCCN(C)C)cc1)c1ccccc1	UBC13 inh 78 | Casp3 UBC13 ctr inactive | UBC13 confirm 65
Fc1cccc(-n2cc(-c3ccccc3)c3c(=S)nc[nH]c32)c1	UBC13 inh 55.5 | Casp3 UBC13 ctr inactive | UBC13 confirm inconclusive
NS(=O)(=O)c1ccc(CCNC(=O)c2cc(-c3ccco3)nc3ccccc23)cc1	UBC13 inh 51 (not shown: Neddyl block) | Casp3 UBC13 ctr inactive | UBC13 confirm inactive
COc1ccc(OCC(=O)N/N=C(\C)CC(=O)Nc2ccc(NC(C)=O)cc2)cc1	none
CN(CC(=O)Nc1cc(S(=O)(=O)N2CCCC2)ccc1Cl)Cc1ccc2c(c1)OCO2	none
Cc1cc(C)cc(NC(=O)c2ccc([N+](=O)[O-])o2)c1	none
COc1ccccc1NC(=O)COc1cccnc1[N+](=O)[O-]	UBC13 inh 45.8 | Casp3 UBC13 ctr inactive | UBC13 confirm inactive
CC(=O)OCCNc1cc(SCc2ccco2)c2nonc2c1[N+](=O)[O-]	none (no result: MBD2 inh, UBC13 inh, UHRF1 MBD2 ctr)
CCOC(=O)C1CCN(c2ncnc3c2[nH]c2cccc(OC)c23)CC1	none (not shown: Neddyl block)
CCOC(=O)/C=c1\s/c(=C\c2ccc(C#N)cc2)c(=O)n1CC(=O)NCc1ccco1	none
Cc1cccn2c(=O)c(C=O)c(N3CCCCCC3)nc12	UBC13 inh 55 (no result: MBD2 inh, UHRF1 MBD2 ctr) | Casp3 UBC13 ctr inactive | UBC13 confirm 64
O=[N+]([O-])c1cccnc1NCCNc1ncc(C(F)(F)F)cc1Cl	none
CCCC1=NN(C(=O)CCc2ccccc2O)C(O)(C(F)(F)F)C1 (centres undefined)	none
COc1ccc(CCC(=O)NCCOc2ccccc2Cl)cc1	none
CCCN1CCN(C(=O)C2CCN(c3ncnc4c3nc3n4CCCCC3)CC2)CC1	UBC13 inh 76.6 | Casp3 UBC13 ctr inactive | UBC13 confirm 94.0
O=C1CCCC2=C1C(c1ccc(O)c(O)c1)Nc1ccc3ccccc3c12 (centres undefined)	none
Cc1cc(C)c2c(c1)[C@@H]1C=CC[C@@H]1[C@H](c1ccc(S(=O)(=O)N3CCOCC3)cc1)N2	none (no result: UBC13 inh)
Oc1cc(Nc2ccncc2)cc2cccnc12	UBC13 inh 104 | Casp3 UBC13 ctr inactive | UBC13 confirm 109
C[C@H](NC(=O)c1ccccc1Cl)C(=O)OCc1cn2cc(Cl)ccc2n1	UBC13 inh 106 | Casp3 UBC13 ctr inactive | UBC13 confirm inactive
COc1ccc(/C=N/NC(=O)Cc2csc(Nc3cccc(C(F)(F)F)c3)n2)c(OC)c1	UBC13 inh 78 | Casp3 UBC13 ctr inactive | UBC13 confirm 69
CCCCN1CNC(=S)N(CCc2ccc(OCC)c(OCC)c2)C1	none
O=[n+]1cc(-c2ccc(Cl)cc2)n([O-])c2c1CCC2	none
COc1ccc(C2(O)CCN(C(=O)c3c(F)cccc3F)CC2)cc1	none
COc1ccc(C(C)(C)C)cc1NC(=O)C1=CC=CN2CCS(=O)(=O)N=C12	UBC13 inh 50.0 | Casp3 UBC13 ctr inactive | UBC13 confirm inactive
CCC(=O)NC(=S)NNC(=O)c1ccc([N+](=O)[O-])cc1	UBC13 inh 68 | Casp3 UBC13 ctr inactive | UBC13 confirm 87
COc1cc(/C=C/c2cc[n+](C)cc2)ccc1OCC(=O)Nc1ccc(Cl)c(Cl)c1	UBC13 inh 102.6 | Casp3 UBC13 ctr inactive | UBC13 confirm 116.5
COc1ccc(S(=O)(=O)N(c2onc(C)c2Cl)S(=O)(=O)c2ccc(OC)cc2)cc1	none
CCN(CC)C(=S)SSC(=S)N(CC)CC	none
C#CCOCCOCCOCCNc1nc(N2CCN(C(=O)[C@H](CCCN=C(N)N)n3cc(C(N)[C@@H](C)CC)nn3)CC2)nc(N2CCN(C(=O)[C@H](CCCCN)n3cc([C@@H](N)CC(N)=O)nn3)CC2)n1 (some centres undefined)	UBC13 inh 50.4 | Casp3 UBC13 ctr inactive | UBC13 confirm inactive
CNC(=S)N/N=C/c1cc(Br)c(OCc2ccncc2)c(OC)c1	none
COc1ccc(OCCOc2ccc(S(=O)(=O)N3CCCC3)cc2C(N)=O)cc1	none
Nc1nnc(CC(=O)N/N=C/c2ccc(-c3ccccc3)o2)s1	none
CN1CC2=Cc3ccccc3OC23Oc2ccccc2C=C3C1	UBC13 inh 85 | Casp3 UBC13 ctr inactive | UBC13 confirm 94
COc1cccc(=O)c2c(C)n(-c3ccc(C(=O)O)cc3)c(C)c12	none

High-throughput results deposited in PubChem BioAssay by several laboratories.
